From PubChem BioAssay AID1508600 (Functional Genomics Laboratory (NCATS/FGL), 2020)
The whole screen tested about 53,000 sequences, of which about 3,700 (7%) were called active. Many of the other results were omitted from the sample, so actives are more common in it than they were. Unmarked numbers belong to inactive results.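 How the source made its calls: active means gene knockdowns whose robust z-score for IL-1 alpha signal is at least 2 or at most -2, so actives lie on both sides; inactive means the rest.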

Assay: Components of the Cytosolic LPS Sensing Pathway: Gene Identification via Genome-wide siRNA Screen;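 further: robust z of the log signal after scaling to non-targeting control siRNA wells of the plate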
Details: RAW264.7 macrophages, IL-1a HTRF, actives lie on both sides, screened at 100 nM (by protocol), cells primed 5 h with Pam3CSK4 first
Method in brief: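 Read-out: IL-1a HTRF on supernatant, divided by plate negative-control median ×100, log-transformed and converted to robust z-score. Cells were RAW264.7 given 100 nM siRNA, Pam3CSK4-primed 5 hours, then LipidA-transfected 24 hour.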

| Sequence | z-score |
| --- | --- |
| GGAUACCUGAAAAUUGAUATT against Npr1 | -0.667 |
| GGUGUGGGAUUUCUACACUTT against Sbf1 | 0.0854 |
| GGGAGAGACAGAAAGCUUUTT against Olfr213 | 1.61 |
| GGCGAAAAGACCAGUUAUGTT against Man2c1 | 2.31 (active) |
| GGAAACUUAAGCAAAUUCUTT against Gprc6a | 3.11 (active) |
| GAUAAUGACCAGGCUACCATT against Magea7-ps | 0.069 |
| GGGCACUCAAGUGUAUGUCTT against Hpx | 0.224 |
| GCAAGAUCCAGCCCUAUCATT against Usp17lc | -0.439 |
| GGCCCUUCAUGAAGAGCAATT against Carf | 2.07 (active) |
| GGAGUUAUUAACUGAAGAGTT against Cyp2c55 | 0.0702 |
| GGUAGACAGAGAAGAUAAATT against Slc35f5 | -2.01 (active) |
| GCAAAUGCACACUCUAGGATT against Ptprn2 | -0.0741 |
| GCAACUGAACCUUCUGCUATT against Morn2 | -1.7 |
| GGACAAGCUCCAAAACAACTT against Srsf4 | -0.292 |
| CCUUAUAAUUGACACUGAUTT against Toe1 | 0.312 |
| GGGCUGGGUCUUCAUAAUUTT against 6330549D23Rik | 1.14 |
| CGUGGUUUGUCAAUGAAGGTT against Eprs | 0.358 |
| CCACUGUCCCUAAGGUACUTT against Olfr161 | -0.292 |
| GGCCAUCAGUGUGGAAUGUTT against BC004004 | -0.19 |
| GGGCUUUUACUCCUACCUGTT against Slc43a2 | -0.794 |
| GCCCUUCGUGAUGAAGAAUTT against B4galt3 | 0.829 |
| GGAAGGAGAAAGAGUAUGATT against Mnt | 0.525 |
| GGGAAAAGUGACUAGGCUUTT against Ngb | -0.331 |

| Sequence | z-score |
| --- | --- |
| CCUUUGUGUCCUAACGGUGTT against Tubb2b | -0.158 |
| GGAACAAGAACAAGUUGAGTT against Spa17 | 0.389 |
| GCGACACAUUCGAUCUCAGTT against Mecom | 4.11 (active) |
| GCCUGAUAUCAACAUAGGATT against Pth2r | 0.802 |
| GGAAAUCAAGCUGAAGUUATT against Eqtn | 0.231 |
| GCUAGGUGUUUGAAGCCUCTT against Mixl1 | -0.834 |
| CCCAGACCAUACUACGGAUTT against Calb2 | -1.25 |
| CCUCCUUACAAGUUGAAGCTT against Tmem59l | -0.142 |
| GCUGAUAAGGAGGUACCAUTT against Igf2r | 0.916 |
| GCUACUCCUUAGAACACGGTT against Spry1 | 0.839 |
| CCUCCUUUGGACAACGGGUTT against Cyp7a1 | -1.34 |
| GGUGAUGGUGAACAAGAAATT against Lgals9 | -0.811 |
| GGGACUGGAAUUGACAUCCTT against Trpm4 | -1.38 |
| CGCAAUGCUGGAUUAUUUATT against Ceacam2 | 0.628 |
| CCUUAUCUAUAACUCUGCUTT against Tirap | -0.772 |
| CCUGCUACAAGUAUCUCAATT against Fdft1 | 2.85 (active) |
| GGAAAGCCACUGUGUAAAATT against Armc9 | 0.594 |
| GGCUCAUAUUUCCAUCAGATT against Tchhl1 | -1.13 |
| CCUUCUGGAGUACAUAUCCTT against Trip6 | 0.16 |
| GGACUUUGUGAAGGACUCUTT against Gatd1 | -2.56 (active) |
| GCGGAACAUCUUAGCUUAATT against Perm1 | -0.111 |
| GGGUUUAUGUUGCCGACUCTT against Setd7 | 2.04 (active) |
| CGCAGCAGGAAUCAGGAAUTT against Tsr1 | 0.222 |

| Sequence | z-score |
| --- | --- |
| GCCUGGUUAAGGCAUGAUATT against Gm4884 | 2.63 (active) |
| GGUGGUGAGCAUCUACUAUTT against Alox5 | 0.565 |
| GGGAUAGGGUUCAAUUAGGTT against Bcl2l13 | 0.231 |
| GGGAAGUUGUCCUUGAAGATT against Cd36 | -0.037 |
| GAAGAUUGGAUUUAAAGCCTT against Olfr667 | -0.891 |
| CCUUGGACUAUGGCAAAAATT against Neurod6 | 0.418 |
| GCCGUUUGGUUUCGAACUUTT against Mboat2 | 1.17 |
| CCGUUAAGUAGCUGGAAGATT against Ubl4b | 0.488 |
| GCCCGCUCUCGGAUUUUGATT against Htr1b | 1.5 |
| GGGUGAAAAAGGAAUAAAGTT against Col7a1 | 0.344 |
| GGUGUCUUUACGUCUCCCATT against Neto1 | -2.56 (active) |
| GGUUCCACUAAUCUUUUUATT against Mark3 | 0.696 |
| GCAUUCAGGACCUGUGGCUTT against Olfr890 | -2.33 (active) |
| GGAAUGGAAUACAAAGUCATT against Isg20l2 | -0.305 |
| GGCGAAUUGAAGGAGACCATT against Tmod3 | 2.54 (active) |
| GCCGGAAACUCAAGAUAGCTT against F830208F22Rik | -0.74 |
| GGAUCUUUCCUGAUUUAUATT against Ggt5 | 0.989 |
| GGAAAAAUCAAAAGUGUUGTT against Tamm41 | -1.55 |
| CCUUUGAUUCACAAUGGUUTT against Smad4 | -0.0886 |
| CGUGGUAGACACUGUGGUATT against Plin1 | 1.61 |
| GGUUGUGAAUGUAAGUGAGTT against Entpd1 | -0.787 |
| GGUGGUACGCAAUCAAAAGTT against Galnt17 | 2.46 (active) |
| CCGAUGAUCAGAGAAACAGTT against Prkar2b | -1.25 |
